Measured values published in PubChem BioAssay (Tox21).
Inconclusive results are not listed. The source made the active and inactive calls. Calls follow the shape of the dose curve; as a rule, active = well fitted cell-killing curve with a large enough effect in the repeat runs; inconclusive = weak or mixed curves; inactive = flat fitted curve, though single readings scatter.

Assay: qHTS RealTime-Glo MT Cell Viability Assay in HepG2 cells - 24 hour (AID 1224867); also: nearly all actives have a fitted effect of over 50% in size
Settings: RealTime-Glo luminescence; series mostly up to 76.8 µM; activity change, negative = cytotoxicity: at the top concentration
In short: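 qHTS, HepG2, 600 cells/well, RealTime-Glo (NanoLuc + prosubstrate) added with cells; 5 h preincubation; DMSO compound addition; 37 C; luminescence at 0/8/16/24/32/40 h.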
% is scaled to controls: 0 for no effect and ±100 for the full control effect.

| Structure (SMILES) | activity change, negative = cytotoxicity | Potency |
| --- | --- | --- |
| Cc1ccccc1C(=O)Nc1cccc(OC(C)C)c1 | -13.5% (inactive) | – |
| CCc1ccc(C(=O)NN(C(=O)c2cc(C)cc(C)c2)C(C)(C)C)cc1 | -19.6% (inactive) | – |
| CCO[C@H]1O[C@@H]2OC3(C)CC[C@H]4[C@H](C)CC[C@@H]([C@H]1C)[C@@]24OO3 | -3.23% [at 35.3 µM] (inactive) | – |
| BrCCCCBr | 4.07% (inactive) | – |
| c1cc2ccc3cccc4ccc(c1)c2c34 | -9.59% (inactive) | – |
| C[C@@H]1CC[C@H]2[C@@H](C)C(=O)O[C@@H]3O[C@@]4(C)CC[C@@H]1[C@]32OO4 | 0.877% [at 35.3 µM] (inactive) | – |
| C#CCOC(C(=O)OCCN(C)C)(c1ccccc1)c1ccccc1 | -4.15% [at 35.3 µM] (inactive) | – |
| c1ccc(C2CC2)c(OCC2=NCCN2)c1 | 0.0831% [at 35.3 µM] (inactive) | – |
| Clc1cccc(SC2CCNCC2)n1 | 4.12% [at 35.3 µM] (inactive) | – |
| CCCCCCCCCCOC(=O)c1ccccc1C(=O)OCCCCCCCCCC | -1.08% (inactive) | – |
| [O-][Cl+]O | 0.5% (inactive) | – |
| OCCCBr | -6.25% (inactive) | – |
| O=C(CBr)Nc1ccc(Cl)cc1C(=O)c1ccccc1F | 0.778% [at 35.3 µM] (inactive) | – |
| CN(C)c1ccc(N(C)C)cc1 | 5.68% (inactive) | – |
| Brc1ccc(Oc2ccccc2)cc1 | – | inactive |
| NCCCNCCCN | 3.12% (inactive) | – |
| BrCC(Br)C1CCC(Br)C(Br)C1 (stereo not given) | -9.16% (inactive) | – |
| C=C(C#N)CCC#N | -1.23% (inactive) | – |
| C=CCN1CC[C@]23c4c5ccc(O)c4O[C@H]2C(=O)CC[C@@]3(O)[C@H]1C5 | 1.17% [at 35.3 µM] (inactive) | – |
| CCCCCCC#N | -2.34% (inactive) | – |
| CO[C@@H]1[C@H](OC(=O)NC(=O)CCl)CC[C@]2(CO2)[C@H]1[C@@]1(C)O[C@@H]1CC=C(C)C | 0.578% [at 15.8 µM] (inactive) | – |
| C=COC(C)=O | 0.996% (inactive) | – |
| CN1C(=O)NC(=O)C(C)(C2=CCCCC2)C1=O (stereo not given) | 0.747% [at 35.3 µM] (inactive) | – |
| CCCCCC[N+](=O)[O-] | 1.98% (inactive) | – |
| COc1c(C(C)(C)C)cc([N+](=O)[O-])c(C)c1[N+](=O)[O-] | 2.01% (inactive) | – |
